MPTP inh – mitochondrial permeability transition pore inhibitors, primary screen, biochemical, isolated mouse mitochondria, absorbance; Ca2+ swelling absorbance, 30 min; inhibition, % at 10 µM; actives 1.4% (n = 360,000); AID 602449, 2012;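 active = inhibition of 50% or more, scaled per plate between neutral and stimulator controls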
HSF-1 act – HSF-1 activators, primary screen, NIH3T3-HGL cells, MG132 stress, luminescence, single point. NIH3T3-HGL HSF-1 luciferase reporter, 8 h; 100% = twice DMSO control signal. activation, % at 9 µM. actives 1.7% (n = 300,000). AID 504408, 2011;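 active = mean replicate activation of at least 50% with a set share of replicates each reaching 50%; inconclusive = only one of those two conditions met; inactive = mean below 50% and too few replicates reaching it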
HSF1 inh – HSF1 inhibitors in luciferase reporter cells, primary screen, cell-based, NIH3T3, luminescence | NIH3T3-HGL HSE-luciferase, MG132-induced, luminescence 8 h; hits give low values | activity change, negative = inhibition, % at 7.5 µM (by protocol) | actives 0.77% (n = 300,000) | AID 2098, 2009;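 active = more than half of replicate wells show activity change below -50%, luminescence cut by over half; inconclusive = some wells, but at most half, below -50%; inactive = no replicate well below -50%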;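 note: luciferase reports HSF-1 transcriptional activity via heat shock element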
dFosB act – activators of delta FosB homodimer, primary screen, biochemical, fluorescence polarization, TAMRA-CDK5 oligo, single point; Protein FosB (Mus musculus), P13346; activation, % at 25 µM; purified delta FosB; percent of positive-control signal above neutral wells; actives 0.99% (n = 340,000); AID 493131, 2011;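 active = mean activation above about 17%, with every replicate also reaching it, limit read from the data, passing the limit was not always enough; inconclusive = only one of the two conditions met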
Target sequence (P13346 whole entry, looked up): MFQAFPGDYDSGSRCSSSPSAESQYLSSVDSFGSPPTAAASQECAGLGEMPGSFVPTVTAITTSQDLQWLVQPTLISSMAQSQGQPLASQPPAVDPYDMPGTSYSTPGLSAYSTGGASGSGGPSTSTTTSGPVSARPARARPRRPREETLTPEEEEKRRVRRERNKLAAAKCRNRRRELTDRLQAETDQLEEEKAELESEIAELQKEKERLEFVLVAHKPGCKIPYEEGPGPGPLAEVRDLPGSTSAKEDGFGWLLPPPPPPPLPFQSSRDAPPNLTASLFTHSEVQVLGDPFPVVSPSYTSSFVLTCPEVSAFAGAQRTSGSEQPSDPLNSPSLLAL
HSP90 refold inh – HSP90 inhibitors, primary screen, cell lysate, luminescence; Rabbit reticulocyte lysate, luciferase refolding luminescence, 3 h; inhibition, % at 5.6 µM; actives 0.91% (n = 290,000); AID 1789, 2009;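 active = inhibition above the screen-wide mean plus 3 SD, computed separately per campaign, cut at about 16% in these data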;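 note: inhibitors lower the luminescence because luciferase stays unfolded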
Platelet DG rel – inhibitors of platelet dense granule secretion, primary screen, cell-based, MLPCN, human platelets. human platelet-rich plasma, SFLLRN dense granule ATP release, luminescence. inhibition, %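 (compounds screened at 7.5 µM in platelet-rich plasma)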. actives 0.22% (n = 300,000). AID 1663, 2009;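 active = mean replicate score, as percent of positive control, at or above 50; inconclusive = mean below 50 but at least one replicate at or above 50; inactive = mean and every replicate below 50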
MPTP counter – fluorescence retest of MPTP screen hits in isolated mitochondria, single concentration. shares compounds with MPTP inh. membrane potential, Rhodamine 123 fluorescence. inhibition, % at 10 µM. actives 78% (n = 5,000). AID 624504, 2012; in the data active = inhibition above about 22%
MPTP abs DR – mitochondrial permeability transition pore inhibitors, dose response, biochemical, absorbance, uHTS hits. shares compounds with MPTP inh. isolated mitochondria swelling. IC50, µM. actives 58% (n = 780). AID 651561, 2012; in the data active = IC50 below about 20 µM
MPTP counter DR – fluorescent counter-screen in isolated mitochondria, dose response, counter-screen for MPTP inhibitor project, biochemical, fluorescence, uHTS hits; shares compounds with MPTP inh; isolated mitochondria counterscreen, fluorescence read-out; IC50, µM; actives 49% (n = 780); AID 651564, 2012; in the data active = IC50 below about 80 µM
Hits are given with their value; n = inactive; u = inconclusive; x = no result given. Compounds with a hit are over-represented: about 4.9% of the library has one in this group of screens.

SMILES	MPTP inh	HSF-1 act	HSF1 inh	dFosB act	HSP90 refold inh	Platelet DG rel	MPTP counter	others
CCC(C(=O)Nc1c(C)cccc1C)n1c(-c2cnc(C)cn2)nc2ccccc21 (stereo unspecified)	n	x	x	x	x	x	x
Cn1cc(Cc2ccc(C(=O)N3CCCCC3)cn2)c2ccccc21	n	x	x	x	x	x	x
Cc1nn(C(C)(C)C)c(NC(=O)c2ccc(Cl)cc2Cl)c1Br	n	n	n	n	n	n	x
Clc1ccc2c(c1)C(N1CCNCC1)Cc1ccccc1S2 (stereo unspecified)	83	n	n	n	n	n	n
CN(C)CCCN(C(=O)c1ccc(S(=O)(=O)N2CCCCCC2)cc1)c1nc2c(F)cc(F)cc2s1	88	n	n	n	x	n	n	MPTP abs DR=4.3;MPTP counter DR=n
O/N=C/c1cc(Br)cc(Br)c1OCc1ccccc1	n	n	n	n	n	n	x
Cc1nn(C)cc1CN(C)C(=O)CCc1nnc(CCC2CCCCC2)o1	n	x	x	n	n	n	x
O=C1/C(=C/c2cccc([N+](=O)[O-])c2)CCc2ccccc21	n	n	n	n	n	n	x
O=C(COC(=O)c1cc(=O)[nH]c2ccccc12)NCCc1ccccc1	n	x	x	n	x	x	x
Cc1ccccc1NC(=S)Nc1ccc(Br)cc1	80	n	n	n	n	n	83
COc1ccc(C)cc1NCc1cc(=O)oc2cc(-c3ccccc3)c(O)cc12	94	n	n	n	n	n	57
Cc1cccc(OCC(=O)Oc2ccc(Cl)cc2)c1	n	n	n	n	x	n	x
Cc1ccc(NC(=O)c2cc(C(=O)c3cc(Cl)ccc3O)cn(-c3ccc(C)cc3)c2=O)cc1	92	n	n	n	n	n	85
CCOc1cc(CNCC(C)C)cc(Cl)c1OCc1ccccc1	n	n	n	n	n	n	x
CCOc1ccccc1-c1cc(-c2ccc(OC)cc2)nc2c1c(=O)n(C)c(=O)n2C	82.8	n	n	n	x	n	n	MPTP abs DR=n;MPTP counter DR=n
Clc1ccc(-c2nnc(CSc3nnc(-c4cccs4)n3Cc3ccccc3)o2)cc1	92	n	n	n	n	n	89
Cc1ccc(CNC(=O)C2CCC(=O)N(Cc3ccccc3F)C2)s1 (stereo unspecified)	n	n	n	n	n	n	x
CCOc1cc(CNC2CCCC2)cc(Cl)c1OCc1ccccc1	68	n	n	n	n	n	n	MPTP abs DR=3.1;MPTP counter DR=49
O=C(c1ccccc1)c1ccc(OCC(O)CNCc2ccc(Cl)cc2)cc1 (stereo unspecified)	n	n	n	n	n	n	x
CC(C)C(N)c1csc(NC(=O)Nc2ccc(OC(F)(F)F)cc2)n1 (stereo unspecified)	70	x	x	x	x	x	88
Cc1cc(C)cc(NC(=S)Nc2ccc(Cl)c(Cl)c2)c1	103	n	n	n	n	n	89
CC1CCCC(NC(=O)COC(=O)/C=C/c2ccc(S(=O)(=O)N3CCOCC3)cc2)C1C (stereo unspecified)	n	n	n	n	n	n	x
CC(=O)c1ccc(N2CCN(C(=O)CCC(=O)Nc3ccc4nc(N5CCN(C)CC5)cc(C)c4c3)CC2)cc1	n	n	n	n	n	n	x
Cc1ccc(S(=O)(=O)c2nc(NCCN(C)C)sc2Cl)cc1	n	n	n	n	n	n	x
Cc1ccc(C)c(-c2cc(C(=O)NNC(=S)NCC(C)C)c3ccccc3n2)c1	87	n	n	n	n	n	80
SMILES	MPTP inh	HSF-1 act	HSF1 inh	dFosB act	HSP90 refold inh	Platelet DG rel	MPTP counter	others
CCc1ccc(NS(=O)(=O)c2ccc(OC)c3ncccc23)cc1	n	n	n	n	n	n	x
CCCCN1C(=O)c2ccc(C(=O)Nc3ccc(C)c(S(=O)(=O)N(C)C)c3)cc2C1=O	69	n	n	n	n	n	69
N#CC1=C(N)Oc2c(oc(CO)cc2=O)C1c1ccsc1 (stereo unspecified)	n	n	n	n	n	n	x
COc1ccccc1OC(=O)Nc1ccc(Cl)cc1	58.2	n	n	n	n	n	75.0
CC(=O)Nc1ccc(CCc2nc3ccccc3[nH]2)cc1	n	n	n	n	n	n	x
COc1cc([N+](=O)[O-])cc(/C=N/NC(=O)c2ccc(NC(=O)c3ccc(C)cc3)cc2)c1O	112	n	-58	n	n	n	n
O=C(CCN1C(=O)/C(=C/c2ccccc2)SC1=S)N1CCCCCC1	77.0	n	n	n	n	n	81.9
Cc1ccsc1/C=N\NC(=O)CCc1c(C)n[nH]c1C	n	n	n	n	n	n	x
O=C1NC[C@@H](CCCCN2CCN(CCc3ccc(O)cc3)C(=O)C2=O)N(CCc2ccc(O)cc2)C1=O	n	x	x	x	x	x	x
COCCn1c(C)cc(C(=O)CSc2nc(C)cc(C)c2C#N)c1C	66	n	n	n	n	n	n	MPTP abs DR=n;MPTP counter DR=58
CC(C)[C@H]1COCCS(=O)(=O)N1Cc1ccccc1-c1ccc(C(C)(C)C)cc1	n	x	x	n	x	x	x
ClC(Cl)c1nnc(-c2ccccc2)c(-c2c[nH]c3ccccc23)n1	52.2	56.9	n	n	n	n	46.7
Clc1ccc(N2CCN(/N=C/c3ccncc3)CC2)cc1	61	n	n	n	n	n	50
Cc1oc(-c2ccccc2F)nc1CS(=O)(=O)CC(=O)N1CCc2ccccc21	n	x	x	n	n	x	x
NC(=O)CCN1CCN(CCOC2Cc3cc(Cl)ccc3Sc3ccccc32)CC1 (stereo unspecified)	62	59	n	n	n	n	n	MPTP abs DR=n;MPTP counter DR=n
CCOC(=O)c1cnc[nH]c1=O	n	x	x	n	x	x	x
Cc1cccc(OC(=O)NCCOC(=O)N(O)c2ccc(Cl)cc2)c1	91	n	n	n	n	n	81
COc1cc([N+](=O)[O-])cc(/C=N/NC(=O)c2ccc(C)nc2)c1O	n	n	n	n	n	n	x
N#Cc1cccc(NC(=O)Nc2cccs2)c1	86	n	n	n	n	n	106
CC(C)(C)c1ccc(NC(=O)COc2ccc(-n3ccnc3)cc2)cc1	107.2	n	n	n	n	n	94.1
Cc1ccc(CNC(=O)CSc2nc3ccsc3c(=O)n2Cc2ccccn2)cc1	n	n	n	n	n	n	x
COc1ccc(NC(=O)/C(C#N)=C/c2ccc(-c3ccccc3C(=O)O)o2)cc1	n	n	n	n	n	n	x

Source: PubChem BioAssay
